PubChem BioAssay AID624116 (National Center for Advancing Translational Sciences (NCATS), 2012)
Inconclusive results are not listed. Unmarked numbers belong to inactive results. Calls of active or inactive are those of the source. Calls come from the whole dose curve; as a rule, active = well fitted activation curve with a large enough effect; inconclusive = small, poorly fitted or top-dose-only effect; inactive = no such curve, though single readings can be large or run the other way.

experiment: qHTS Assay for Rab9 Promoter Activators: Hit Validation Using Renilla Luciferase Read-Out for Rab9; conditions: Huh7 Rab9 promoter Renilla luciferase reporter, 24 h; series mostly up to 76.9 µM; activation, negative = inhibition: at the top concentration; for activation, negative = inhibition: % of control where 0% means no effect
Source text: Niemann Pick Type C (NPC) is a rare neurodegenerative lipidosis that is characterized by lipid storage in the endosomal/lysosomal system. Treatment modalities for this devastating disease are currently non-existent due to the severe obstacles associated with accessing the central nervous system with proteins or genes. The majority of mutations causing NPC disease are missense mutations that are distributed throughout the length of the NPC1 protein, with the most prevalent being the I1061T allele. Although NPC1 mutant proteins may be functional, they are typically trapped in the ER due to misfolding. […] We have developed and optimized a cell based renilla luciferase reporter assay in 1536 well format for the identification of up-regulators of the mutant Rab9 promoter. This assay presents data on the validation of hits from the primary screen, which used a firefly luciferase read-out. NIH Chemical Genomics Center [NCGC] NIH Molecular Libraries Probe Production centers Network [MLPCN] MLPCN Grant: MH089375 Assay Submitter (PI): Yiannis A. Ioannou
Huh7 cells stably expressing NPC promoter-luciferase will be seeded at 1,500 cells/well in 5 uL in 1,536-well white opaque plates with 23 nL/well of compound in DMSO solution. The assay plates will be incubated at 37 deg C for 24 hours, after which 3 uL/well BriteLite plus luciferase detection reagent mixture (Perkin Elmer) will be added. Luminescence signal will be measured in a ViewLux plate reader (Perkin Elmer) after a 10 minute incubation at the room temperature.
Potency is the fitted concentration of half-maximal effect.

Compound	activation, negative = inhibition [%]	Potency
Cc1ccccc1NC(=O)Cc1nc(COC(=O)CC(C)c2ccccc2)cs1 (stereo not given)	-7.63	–
CCC(C)(C)NC(=O)C(c1ccc(OC)cc1)N(Cc1cccs1)C(=O)CCC(=O)Nc1cc(C)on1 (stereo not given)	6.22	–
Cc1ccccc1NC(=O)CSc1ccc(-c2cccnc2)nn1	11.8	–
Cc1ccc(S(=O)(=O)/N=C2\C=C(Nc3cccc(C(=O)O)c3)C(=O)c3ccccc32)cc1	-96.1	–
CC1(C)CC(=O)c2c(O)c(-c3ccccc3)c(=O)n(-c3ccccc3)c2C1	0.198	–
Cc1nc(SCC(=O)NC(=O)NC(C)(C)C)nc(C)c1C	-10.1	–
Cc1ccc(N(O)C(=O)NCCCCNC(=O)N(O)c2ccc(C)cc2)cc1	1.97	–
CC1CN(C(=O)c2ccncc2)CC(C)O1 (stereo not given)	5.39	–
Cc1cccc(N2CCN(C(=S)c3ccccc3)CC2)c1	-5.48	–
Brc1ccccc1-c1nnc(CSc2nnc3sc4ccccc4n23)o1	-17.1	–
Cc1ccc(NC(=O)c2cccc(N3C(=O)CCC3=O)c2)nc1	-0.587	–
O=C(CSc1nnc(-c2ccccn2)o1)Nc1ccccc1Cl	-4.88	–
Cc1ccc(C(=O)Nc2nnc(S(=O)(=O)N3CCOCC3)s2)cc1	3.62	–
Nc1nc(SCCO)[nH]c(=O)c1NC(=O)c1ccco1	5.9	–
Cn1c(CCN2CCN(c3ccccc3)CC2)nc2cc(NC(=O)c3ccco3)ccc21	-43.4	–
Cc1ccc2c(c1)sc1nc(=O)n(-c3ccccc3)c(=O)n12	-16.2	–
CCC(=O)NC(=S)Nc1ccc(N2CCOCC2)cc1	16.5	–
Cc1ccc(S(=O)(=O)/N=C(/Nc2ccccn2)c2ccc(Cl)cc2)cc1	–	14.6 µM (active)
NC(=O)C(=O)NN=C1C2CC3CC(C2)CC1C3	-4.68	–
C=CCn1c(C)nnc1SCC(=O)Nc1nccs1	-0.0592	–

Compound	activation, negative = inhibition [%]	Potency
CC(=O)NC(=S)Nc1ccc2oc(-c3cc(F)c(F)cc3Cl)nc2c1	-6.34	–
CCOc1cc(C(=O)N=c2sccn2C)ccc1OC(F)F	-5.54	–
COc1cccc(CNC(=O)CN(c2cc(C)cc(C)c2)S(=O)(=O)c2c(C)noc2C)c1	6.58	–
Cc1ccc(NC(=O)c2c(O)c3ccccc3n(C)c2=O)nc1	9	–
CCCN(CCC)CCCNC(=O)c1cc2cc3ccc(Cl)cc3nc2o1	1.11	–
COc1ccc(-c2csc(Nc3ncccn3)n2)cc1C	5.13	–
CCC1CCCCN1CCCNC(=O)c1ccc2nc(N3CCCCC3)sc2c1 (stereo not given)	0.973	–
Cc1ccc(C(=O)c2cncc(Br)c2)cc1	-0.753	–
Cc1cc(C)cc(N(CC(=O)NC2CCCC2)C(=O)CNC(=O)c2ccco2)c1	-9.62	–
Cc1ccc(C)c(Nc2cc(C)nc3ncnn23)c1	-1.68	–
COc1ccc(-c2nnc(SCC(=O)/C(C#N)=C(\C)N)o2)cc1	-3.43	–
Cc1cccc(C)c1NC(=O)Nc1cccs1	2.79	–
O=C(CCNC(=O)c1ccc(Br)o1)NCc1ccc(Cl)cc1	-1.43	–
COC(=O)c1ccc(NC(=O)c2ccc3nc(C)sc3c2)cc1	-2.81	–
CCOCC(=O)Nc1c(C(=O)Nc2ccc3c(c2)OCCO3)oc2ccccc12	-30.9	–
Cc1nnc2n(c1=O)N=C(c1ccc(Cl)cc1)CS2	1.19	–
C=CCOC(=O)N1CCN(c2cccc(C(F)(F)F)c2)CC1	-9.5	–
CNC(=O)Cn1nc(C)c2ccccc2c1=O	-0.365	–
O=C(CSc1nnc(Cc2cc(=O)[nH]c(=O)[nH]2)n1-c1ccc(Cl)cc1)NC1CCCC1	-2.18	–
CC(Sc1ncnc2c1cnn2-c1ccccc1)C(=O)Nc1ccc(N2CCOCC2)cc1 (stereo not given)	-13.2	–
